Among the data in PubChem BioAssay (NCI) are growth values, retold here.

Structures are written as SMILES. This is part of a sample that, as a whole, favours compounds with a hit. Of some 83,000 tested, about 20% had one in any assay.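 48-hour exposure, single concentration, 96-well plates; percent growth endpoint where 0 means no net growth. Active: below 10.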 Active and inactive are the calls of the source.

Test systems include NCI-H23 lung; NCI-H226 lung; NCI-H322M lung; HOP-62 NSCLC; NCI-H460 lung; HOP-92 NSCLC; NCI-H522 lung; 786-0 renal; COLO 205 colon; DU-145 prostate; K-562 leukemia; MALME-3M melanoma; MDA-MB-231 breast; RXF 393 renal; SF-268 CNS; SF-295 CNS; SF-539 CNS; UACC-257 melanoma; M14 melanoma.
Common to all, as to assay: NCI-60 one-dose screen, 48 h (100 = growth as untreated, 0 = no growth, -100 = all killed)
Conditions in all cases: 10 µM unless noted

Turning to `COc1nc2ccccc2cc1-c1nc2c(cnn2-c2ccccc2)c(=O)[nH]1`, the growth is 46.2% (inactive) in the experiment with NCI-H23 lung; 73.3% (inactive) in the experiment on NCI-H226 lung; 82.1% (inactive) with NCI-H322M lung; 44.2% (inactive) with HOP-62 NSCLC; 24.4% (inactive) in the experiment on NCI-H460 lung; 64.6% (inactive) with HOP-92 NSCLC. The growth in the experiment on NCI-H522 lung was 21.6% (inactive); in the experiment on 786-0 renal, 61.9% (inactive); in the experiment with COLO 205 colon, 32.6% (inactive); with DU-145 prostate, 61% (inactive); in the experiment on K-562 leukemia it was 16.7% (inactive); in the experiment with MALME-3M melanoma, 75.6% (inactive). The growth in the experiment on MDA-MB-231 breast was 58.3% (inactive); in the experiment with RXF 393 renal, 67.1% (inactive); in the experiment with SF-268 CNS it was 53.6% (inactive); with SF-295 CNS it was 43.8% (inactive); in the experiment on SF-539 CNS, 28.9% (inactive); in the experiment on UACC-257 melanoma, 55.5% (inactive). Also, the growth in the experiment on M14 melanoma was 23.9% (inactive).

On to `CNc1nc2c(s1)C(c1cc(F)ccc1F)CC(=O)N2` (stereo unspecified), for which the growth in the experiment with NCI-H23 lung is 85.9% (inactive); with NCI-H226 lung, 84.8% (inactive); in the experiment with NCI-H322M lung it was 92.2% (inactive); with HOP-62 NSCLC it was 69.1% (inactive); with NCI-H460 lung, 82.3% (inactive); with HOP-92 NSCLC, 85.5% (inactive). For the same compound, the growth with NCI-H522 lung was 51.3% (inactive); with 786-0 renal it was 83.9% (inactive); with COLO 205 colon, 83.7% (inactive); in the experiment on DU-145 prostate it was 76.3% (inactive); with K-562 leukemia, 18.5% (inactive); in the experiment with MALME-3M melanoma it was 70.2% (inactive). In addition, the growth was 69.6% (inactive) in the experiment with MDA-MB-231 breast; 75.5% (inactive) in the experiment with RXF 393 renal; 79.3% (inactive) in the experiment on SF-268 CNS; 87.4% (inactive) in the experiment on SF-295 CNS; 53.8% (inactive) in the experiment on SF-539 CNS; 86.7% (inactive) in the experiment with UACC-257 melanoma. The growth with M14 melanoma is 47.3% (inactive).

`Cc1ccc(/C=C2\Oc3ccc(O)c(O)c3C2=O)cc1`: the growth in the experiment on NCI-H23 lung was 36.6% (inactive); in the experiment with NCI-H226 lung it was 62.2% (inactive); in the experiment on NCI-H322M lung, 58% (inactive); with HOP-62 NSCLC it was 44.8% (inactive); in the experiment with NCI-H460 lung it was 43.4% (inactive); in the experiment on HOP-92 NSCLC, 35.9% (inactive). Further, the growth in the experiment with NCI-H522 lung is 13.6% (inactive); in the experiment on 786-0 renal, 52.5% (inactive); with COLO 205 colon it was 107% (inactive); in the experiment with DU-145 prostate it was 46.1% (inactive); in the experiment with K-562 leukemia, 19.2% (inactive); with MALME-3M melanoma it was 66.1% (inactive). Besides, the growth with MDA-MB-231 breast is 56.1% (inactive); in the experiment on RXF 393 renal, 27.4% (inactive); with SF-268 CNS it was 37.5% (inactive); in the experiment on SF-295 CNS, 54% (inactive); in the experiment on SF-539 CNS, 32.7% (inactive); in the experiment with UACC-257 melanoma, 96.6% (inactive). Further, the growth in the experiment on M14 melanoma was 56.1% (inactive).

As to `COc1cc(OCc2cccc(-c3ccc(C(O)c4nccs4)cc3)c2C)cc(OC)c1CNCCNC(C)=O` (stereo unspecified), the growth in the experiment with NCI-H23 lung is 98.1% (inactive); with NCI-H226 lung, 96.2% (inactive); in the experiment with NCI-H322M lung, 99.1% (inactive); in the experiment with HOP-62 NSCLC, 108% (inactive); with NCI-H460 lung, 101% (inactive); with HOP-92 NSCLC, 81.8% (inactive). The growth in the experiment on NCI-H522 lung was 101% (inactive); in the experiment on 786-0 renal it was 102% (inactive); in the experiment on COLO 205 colon, 104% (inactive); in the experiment on DU-145 prostate, 111% (inactive); with K-562 leukemia it was 77.2% (inactive); in the experiment with MALME-3M melanoma, 86% (inactive). The growth with MDA-MB-231 breast is 101% (inactive); with RXF 393 renal it was 107% (inactive); with SF-268 CNS, 97.5% (inactive); in the experiment with SF-295 CNS, 103% (inactive); with SF-539 CNS it was 101% (inactive); in the experiment on UACC-257 melanoma, 99% (inactive). Besides, in the experiment on M14 melanoma, the growth is 99.6% (inactive).

Take `O=C(Nc1ccc(OS(=O)(=O)c2ccc(F)cc2)cc1)c1ccc(Cl)cc1`: the growth in the experiment with NCI-H23 lung is 94% (inactive); with NCI-H226 lung, 99.5% (inactive); with NCI-H322M lung it was 92.6% (inactive); in the experiment on HOP-62 NSCLC, 101% (inactive); in the experiment on NCI-H460 lung, 101% (inactive); in the experiment on HOP-92 NSCLC it was 101% (inactive). The growth was 83.6% (inactive) in the experiment on NCI-H522 lung; 104% (inactive) with 786-0 renal; 114% (inactive) in the experiment on COLO 205 colon; 107% (inactive) with DU-145 prostate; 81.1% (inactive) with K-562 leukemia; 96.9% (inactive) in the experiment with MALME-3M melanoma. Besides, the growth is 104% (inactive) in the experiment with MDA-MB-231 breast; 109% (inactive) with RXF 393 renal; 101% (inactive) in the experiment on SF-268 CNS; 105% (inactive) with SF-295 CNS; 108% (inactive) with SF-539 CNS; 100% (inactive) in the experiment with UACC-257 melanoma. In the experiment on M14 melanoma, the growth was 98% (inactive).

As to `Cc1cc(=O)oc2cc(OC(=O)N3CCN(C)CC3)ccc12`, the growth with NCI-H23 lung is 99.6% (inactive); with NCI-H226 lung it was 101% (inactive); in the experiment with NCI-H322M lung, 105% (inactive); in the experiment with HOP-62 NSCLC, 104% (inactive); in the experiment with NCI-H460 lung, 107% (inactive); in the experiment on HOP-92 NSCLC, 103% (inactive). Besides, the growth was 98.9% (inactive) in the experiment with NCI-H522 lung; 108% (inactive) with 786-0 renal; 116% (inactive) in the experiment with COLO 205 colon; 110% (inactive) in the experiment with DU-145 prostate; 90.3% (inactive) in the experiment with K-562 leukemia; 103% (inactive) in the experiment on MALME-3M melanoma. Also, the growth in the experiment on MDA-MB-231 breast is 104% (inactive); with RXF 393 renal, 121% (inactive); with SF-268 CNS, 101% (inactive); in the experiment with SF-295 CNS, 104% (inactive); with SF-539 CNS, 96.3% (inactive); in the experiment with UACC-257 melanoma it was 106% (inactive). Also, the growth in the experiment with M14 melanoma was 95.5% (inactive).

Turning to `COc1ccc(C2C(C#N)=C(N)Oc3c2sc2c(C)cccc32)cc1` (stereo unspecified), the growth in the experiment with NCI-H23 lung was 18.2% (inactive); with NCI-H226 lung, 13.5% (inactive); with NCI-H322M lung it was 48.2% (inactive); with HOP-62 NSCLC it was 40.8% (inactive); with NCI-H460 lung it was 7.35% (active); in the experiment on HOP-92 NSCLC it was 80% (inactive). The growth with NCI-H522 lung is 21.5% (inactive); with 786-0 renal, 27.8% (inactive); in the experiment with COLO 205 colon it was 0.625% (active); in the experiment on DU-145 prostate it was 22.4% (inactive); in the experiment on K-562 leukemia it was 6.98% (active); in the experiment with MALME-3M melanoma it was 62.5% (inactive). Further, the growth was 16.6% (inactive) in the experiment with MDA-MB-231 breast; -11.7% (active) with RXF 393 renal; 49.6% (inactive) in the experiment with SF-268 CNS; 3.47% (active) in the experiment with SF-295 CNS; -16.8% (active) in the experiment on SF-539 CNS; 72.1% (inactive) in the experiment with UACC-257 melanoma. For the same compound, the growth in the experiment on M14 melanoma was 8.58% (active).

In the case of `Cc1ccc(-c2nc(N3CCN(C(=O)c4ccc(OC(F)(F)F)cc4)CC3)c3ccccc3n2)cc1`, the growth was 94.9% (inactive) in the experiment on NCI-H23 lung; 83.6% (inactive) in the experiment with NCI-H226 lung; 93% (inactive) in the experiment with NCI-H322M lung; 99.3% (inactive) with HOP-62 NSCLC; 92.8% (inactive) in the experiment with NCI-H460 lung; 103% (inactive) in the experiment on HOP-92 NSCLC. Moreover, the growth in the experiment with NCI-H522 lung is 82% (inactive); with 786-0 renal, 81.7% (inactive); with COLO 205 colon, 91.1% (inactive); in the experiment with DU-145 prostate, 90.8% (inactive); in the experiment on K-562 leukemia it was 70% (inactive); in the experiment on MALME-3M melanoma it was 104% (inactive). Also, the growth with MDA-MB-231 breast is 84.3% (inactive); with RXF 393 renal it was 88.5% (inactive); with SF-268 CNS, 71.9% (inactive); in the experiment with SF-295 CNS, 93.9% (inactive); with SF-539 CNS, 98.2% (inactive); with UACC-257 melanoma, 99.3% (inactive). Moreover, the growth with M14 melanoma was 94.9% (inactive).

For the compound `O=S(=O)(Nc1ccc(-c2nc(-c3cccc(OCCN4CCOCC4)c3)c(-c3ccnc(Br)c3)[nH]2)cc1)c1ccccc1`, the growth in the experiment with NCI-H23 lung is 35.5% (inactive); in the experiment on NCI-H226 lung it was 48.1% (inactive); in the experiment on NCI-H322M lung, 53.5% (inactive); in the experiment on HOP-62 NSCLC, 40.3% (inactive); with NCI-H460 lung, 28.4% (inactive); in the experiment with HOP-92 NSCLC, 22% (inactive). The growth is 32.8% (inactive) in the experiment on NCI-H522 lung; 13.2% (inactive) with 786-0 renal; 39.3% (inactive) with COLO 205 colon; 59.5% (inactive) in the experiment with DU-145 prostate; 3.42% (active) with K-562 leukemia; 44% (inactive) in the experiment with MALME-3M melanoma. In addition, the growth is 36.8% (inactive) in the experiment with MDA-MB-231 breast; -15.1% (active) in the experiment with RXF 393 renal; 41.3% (inactive) with SF-268 CNS; 2.79% (active) in the experiment on SF-295 CNS; 38.1% (inactive) with SF-539 CNS; 53.1% (inactive) with UACC-257 melanoma. Moreover, the growth in the experiment on M14 melanoma was 36.8% (inactive).
